This passage reports composite z-score and z-score results from PubChem BioAssay.

Activity calls are given as the source filed them.

Assay [1] has as its system Plasmodium falciparum Sir2 (PF13_0152, Sir2A). Description: Plasmodium falciparum Sir2A binding compounds – biochemical, small-molecule microarray, 635 nm fluorescence, primary screen (AID 1098).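 Further: score merges spot fluorescence intensity with its signal-to-noise ratio.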 The settings on record: fluorescence 635 nm, higher = more signal.
A short description of assay [2]: probe aDKK1 binding to arrayed compounds – biochemical, biotinylated probe, 635/667 nm fluorescence, primary screen (AID 1099).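 Further: score merges 667nm spot fluorescence with signal to noise across triplicate slides; reference of the scale not given here.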 The settings on record: small-molecule microarray, higher = more signal.
Assay [3] is described as follows: probe aCHRDL2 binding to arrayed compounds – biochemical, biotinylated probe, 635/667 nm fluorescence, primary screen (AID 1100). The settings on record: small-molecule microarray, higher = more signal.
Assay [4] can be described thus: change in splice reporter luminescence, either direction, cell-based, HEK293, spliceosome inhibition project, primary screen (AID 1101).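 Further: HEK293 cells carrying a splicing-competent luciferase reporter gene; test concentration not given here.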 The conditions noted are these: HEK293 splicing luciferase reporter, 24 h, higher = more signal, called active from +8 up or from −8 down. On the technique in general: A reporter such as luciferase makes a cellular process visible.

In assay [5] the target is Fibroblast growth factor 10 (Homo sapiens) (UniProt O15520). Description: compounds binding fibroblast growth factor 10 – biochemical, small-molecule microarray, 635 nm fluorescence, primary screen (AID 1102). The settings on record: FGF10 binding, fluorescence 635 nm, higher = more signal.
Sequence of Fibroblast growth factor 10 (Homo sapiens) (O15520 whole entry, looked up): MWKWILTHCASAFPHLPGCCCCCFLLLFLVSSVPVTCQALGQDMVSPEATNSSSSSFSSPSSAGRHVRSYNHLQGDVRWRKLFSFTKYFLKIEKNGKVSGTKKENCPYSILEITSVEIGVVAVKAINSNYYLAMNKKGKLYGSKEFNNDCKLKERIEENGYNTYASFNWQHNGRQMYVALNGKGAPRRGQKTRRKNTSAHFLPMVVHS
For assay [6], the system named is glycogen synthase kinase-3 (GSK3A per assay name; protocol says GSK3B). Briefly: compounds binding glycogen synthase kinase-3 – biochemical, small-molecule microarray, 635 nm fluorescence, GSK3A, primary screen (AID 1103). Further: the record names both GSK3A and GSK3B. The settings on record: fluorescence 635 nm, higher = more signal.
In assay [7] the target is Epidermal growth factor receptor (Homo sapiens) (UniProt P00533). Briefly: compounds binding epidermal growth factor receptor – biochemical, small-molecule microarray, 635 nm fluorescence, primary screen (AID 1104).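 Further: score merges 667 nm emission intensity with spot signal to noise over triplicate slides.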 The conditions noted are these: EGFR binding, higher = more signal.
Sequence of Epidermal growth factor receptor (Homo sapiens) (P00533 whole entry, looked up): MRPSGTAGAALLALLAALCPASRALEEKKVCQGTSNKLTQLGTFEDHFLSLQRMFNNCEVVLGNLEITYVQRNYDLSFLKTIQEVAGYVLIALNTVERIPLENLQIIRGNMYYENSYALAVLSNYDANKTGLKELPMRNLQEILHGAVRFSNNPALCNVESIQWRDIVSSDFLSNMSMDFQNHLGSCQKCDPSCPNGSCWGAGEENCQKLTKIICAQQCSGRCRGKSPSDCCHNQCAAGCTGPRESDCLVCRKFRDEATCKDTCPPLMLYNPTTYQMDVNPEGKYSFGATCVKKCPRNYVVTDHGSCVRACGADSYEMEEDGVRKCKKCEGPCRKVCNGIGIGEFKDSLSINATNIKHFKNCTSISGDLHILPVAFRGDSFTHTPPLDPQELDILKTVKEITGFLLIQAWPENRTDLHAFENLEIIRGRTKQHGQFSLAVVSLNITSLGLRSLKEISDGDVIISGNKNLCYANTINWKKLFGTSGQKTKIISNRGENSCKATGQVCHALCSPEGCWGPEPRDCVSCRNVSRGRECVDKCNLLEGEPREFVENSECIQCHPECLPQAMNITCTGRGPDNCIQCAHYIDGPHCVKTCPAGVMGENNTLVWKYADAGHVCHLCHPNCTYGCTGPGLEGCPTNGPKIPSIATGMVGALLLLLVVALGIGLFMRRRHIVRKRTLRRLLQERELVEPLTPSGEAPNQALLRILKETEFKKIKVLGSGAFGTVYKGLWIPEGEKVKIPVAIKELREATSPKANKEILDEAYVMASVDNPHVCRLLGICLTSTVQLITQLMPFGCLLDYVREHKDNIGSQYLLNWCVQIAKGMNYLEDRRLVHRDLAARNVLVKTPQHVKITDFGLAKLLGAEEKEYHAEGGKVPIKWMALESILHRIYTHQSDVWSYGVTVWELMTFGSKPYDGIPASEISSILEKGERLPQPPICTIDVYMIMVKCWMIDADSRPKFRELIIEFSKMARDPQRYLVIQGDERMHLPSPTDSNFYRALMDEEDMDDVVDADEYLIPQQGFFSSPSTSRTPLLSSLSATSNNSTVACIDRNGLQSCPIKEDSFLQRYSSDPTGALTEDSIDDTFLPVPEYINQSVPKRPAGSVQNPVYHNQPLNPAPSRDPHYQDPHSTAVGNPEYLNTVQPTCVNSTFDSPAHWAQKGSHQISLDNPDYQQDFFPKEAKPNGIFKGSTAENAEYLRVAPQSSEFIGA
Assay [8] addresses Follistatin-related protein 3 (Homo sapiens) (UniProt O95633). Briefly: compounds binding follistatin-related protein 3 – biochemical, small-molecule microarray, 635 nm fluorescence, primary screen (AID 1105).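 Further: score merges emission near 667 nm and signal to noise per printed spot across three slides.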 The settings on record: FSTL3 binding, higher = more signal.
For assay [9], the target named is Dickkopf-related protein 1 (Homo sapiens) (UniProt O94907). Briefly: small molecules binding DKK1 protein – biochemical, small-molecule microarray, 635 nm fluorescence scan, primary screen (AID 1106).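 Further: score merges emission near 667 nm with signal to noise over three replicate slides.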 The settings on record: higher = more signal.
Sequence of Dickkopf-related protein 1 (Homo sapiens) (O94907 whole entry, looked up): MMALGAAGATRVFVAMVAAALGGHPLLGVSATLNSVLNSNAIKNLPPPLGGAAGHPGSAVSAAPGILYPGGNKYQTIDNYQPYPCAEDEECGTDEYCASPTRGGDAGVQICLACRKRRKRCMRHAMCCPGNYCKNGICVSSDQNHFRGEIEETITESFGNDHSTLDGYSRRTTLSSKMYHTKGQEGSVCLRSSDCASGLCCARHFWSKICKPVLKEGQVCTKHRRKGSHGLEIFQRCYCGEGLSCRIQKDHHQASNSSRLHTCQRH
Assay [10] relates to Inhibin beta A chain (activin A). Description: small molecules binding activin A – biochemical, small-molecule microarray, 635 nm fluorescence scan, primary screen (AID 1107).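 Further: mouse activin A protein probed at 4.33 µg/mL on printed slides; score merges bound-protein fluorescence near 667 nm with spot signal-to-noise.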 The settings on record: INHBA, higher = more signal.

Sequence of Follistatin-related protein 3 (Homo sapiens) (O95633 whole entry, looked up): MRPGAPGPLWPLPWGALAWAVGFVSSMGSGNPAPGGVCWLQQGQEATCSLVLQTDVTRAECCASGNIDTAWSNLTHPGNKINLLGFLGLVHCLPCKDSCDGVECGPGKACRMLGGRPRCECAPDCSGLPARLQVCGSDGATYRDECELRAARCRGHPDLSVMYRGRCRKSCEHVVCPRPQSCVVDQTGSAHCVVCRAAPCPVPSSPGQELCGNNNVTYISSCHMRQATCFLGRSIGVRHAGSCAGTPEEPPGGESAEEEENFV

`COc1cccc([C@H]2Oc3ccc(OC)cc3C(=NOC(C)CN3CCCCc4nc(C)c(C)cc43)[C@@H]2O)c1` (stereo not given in full): the composite z-score in assay [1] is -0.0106; in [2], -0.151; in assay [3], -0.223; in [5], 0.422; in [6] it was -0.313; in assay [7], 0.132. Besides, the composite z-score amounted to 0.179 in [8], 0.064 in assay [9] and 0.937 in assay [10]. The z-score in [4] is -0.49 (inactive).
With `CCOC(=O)[C@H](Cc1ccccc1)NC(=O)CCC1CC(OC(=O)NCCc2ccc(F)cc2)CC2(CCCC(COC(=O)NCc3ccccc3)O2)O1` (stereo not given in full), the composite z-score in assay [1] was 0.857; in assay [2], -0.208; in assay [3], -0.614; in [5], 1.16; in assay [6], 0.572; in assay [7], 0.33. The composite z-score in assay [8] turned out to be 0.76; in assay [9], 0.529; in [10], 0.0158. Moreover, in assay [4], the z-score was 0.207 (inactive).
For the compound `COc1ccc(O[C@H]2C=C[C@@H](c3ccccc3)O[C@@H]2COC(=O)CCC(C)=NOC[C@@H](O)[C@H]2O[C@@H]3OC(C)(C)O[C@@H]3[C@H]2O)cc1`, the composite z-score was 0.933 in assay [1]; -0.206 in assay [2]; -0.633 in [3]; 0.766 in [5]; 0.87 in assay [6]; 0.615 in [7]. The figures for the composite z-score in [8], in assay [9] and in [10] were 0.847, 0.551 and 0.437, respectively. Besides, the z-score in [4] is 0.17 (inactive).
Regarding `O=C(NN=C1C[C@@H](O)[C@@H](O)[C@@H]2[C@@H]3C(=O)N(C[C@@H]4CCCO4)C(=O)[C@@H]3CC[C@H]12)OCc1ccccc1`, the composite z-score is 0.278 in assay [1]; 0.545 in assay [2]; 0.768 in [3]; -0.132 in assay [5]; -0.658 in assay [6]; -0.0485 in assay [7]. The values for the composite z-score in [8], in assay [9] and in assay [10] were -0.281, -0.575 and 0.902, respectively. In addition, the z-score in [4] is 0.0311 (inactive).
In the case of `CC(C)=CCCC(C)=CCON=C1C[C@@H](O)[C@@H](O)[C@@H]2[C@@H]3C(=O)N(c4ccc(F)cc4F)C(=O)[C@@H]3CC[C@@H]12`, the composite z-score in assay [1] was 0.476; in [2] it was -0.324; in assay [3] it was -0.497; in [5] it was 0.601; in [6], -0.0599; in assay [7] it was 0.628. Also, the composite z-score in assay [8] worked out at 0.806; in assay [9], 0.926; in assay [10], 1.04. Besides, in assay [4], the z-score is -0.118 (inactive).
Consider `CON=C(C)CCC(=O)OC[C@H]1O[C@H](c2ccccc2)C=C[C@@H]1Oc1ccc(OC)cc1`, for which the composite z-score in assay [1] is 0.712; in assay [2], -0.174; in assay [3], -0.15; in assay [5] it was 0.142; in assay [6], -0.496; in assay [7] it was 0.213. The composite z-score was found to be 0.189 in assay [8], 0.474 in [9] and 0.854 in [10]. The z-score in assay [4] was 0.115 (inactive).
Turning to `CO[C@H](C1CCCCC1)[C@H](C)C=CCC(=O)OCCCc1ccccc1`, the composite z-score in assay [1] was -0.023; in assay [2] it was -0.38; in assay [3], -0.708; in [5], 0.227; in assay [6] it was -0.518; in [7], 0.471. Besides, the composite z-score in [8] was 0.201; in [9], 0.287; in assay [10], 0.332. For the same compound, the z-score in assay [4] was -0.0118 (inactive).
For the compound `CCOC(=O)[C@H](Cc1ccccc1)NC(=O)CCC1CC(OC(=O)NCc2ccc3c(c2)OCO3)CC2(CCCC(COC(=O)NCCC(C)C)O2)O1` (stereo not given in full), the composite z-score in assay [1] was 1.21; in [2], -0.197; in [3], -0.287; in assay [5] it was 1.12; in [6] it was 0.18; in assay [7], -0.0617. The values for the composite z-score in [8], in assay [9] and in assay [10] were 0.743, 0.415 and 0.367, respectively. In addition, the z-score in [4] was 0.0184 (inactive).
On to `CON=Cc1ccc(C(=O)N2[C@H](c3ccc(C)cc3)[C@@H](C)CC[C@H]2C(=O)OC)cc1`, for which the composite z-score in assay [1] was 0.365; in assay [2], -0.254; in [3], -0.541; in assay [5] it was 0.52; in assay [6], 0.873; in [7], 0.594. The values for the composite z-score in assay [8], in assay [9] and in assay [10] were 0.512, 0.573 and 0.339, respectively. The z-score in assay [4] was 0.224 (inactive).
As to `O=c1n(Cc2cc3c(cc2Cl)OCO3)c(=O)n2n1CC[C@@H]1C(=NOCc3ccccc3)[C@H]3O[C@H]3[C@@H](O)[C@@H]12`, the composite z-score was 0.172 in assay [1]; 0.87 in assay [2]; -0.546 in assay [3]; 0.531 in assay [5]; 0.432 in [6]; 0.452 in assay [7]. For the same compound, the results for the composite z-score in assay [8], in [9] and in [10] were 0.587, 0.669 and 0.111, respectively. In addition, in assay [4], the z-score is -1 (inactive).
`CCOC(=O)[C@H](Cc1ccccc1)NC(=O)OC1CC(CCC2CC(CC)=NO2)OC2(CCCC(COC(=O)NCCC(C)C)O2)C1` (stereo not given in full): the composite z-score in assay [1] is 0.328; in [2], -0.246; in assay [3], -0.264; in assay [5] it was 0.848; in [6], 0.207; in assay [7] it was 0.0954. Also, the composite z-score in assay [8] was -0.127; in assay [9], 0.0585; in [10], -0.415. In addition, the z-score in [4] is 0.667 (inactive).
Turning to `C#CCCCON=C1C[C@@H](O)[C@@H](O)[C@@H]2[C@@H]3C(=O)N(Cc4ccccc4)C(=O)[C@@H]3CC[C@@H]12`, the composite z-score in assay [1] was -0.596; in assay [2], -0.0538; in [3] it was 0.0175; in assay [5], -0.158; in assay [6], -0.287; in assay [7], 0.193. For the same compound, the composite z-score is -0.016 in [8], -0.211 in assay [9] and 0.359 in [10]. Moreover, the z-score in assay [4] was 0.351 (inactive).
With `CCOC(=O)[C@H](Cc1ccccc1)NC(=O)CCC1CC(OC(=O)NCCc2ccc(F)cc2)CC2(CCCC(COC(=O)NCCCN3CCCC3=O)O2)O1` (stereo not given in full), the composite z-score is 0.844 in [1]; -0.257 in [2]; -0.802 in assay [3]; 0.767 in assay [5]; 0.843 in [6]; 0.478 in assay [7]. The composite z-score is 0.69 in assay [8], 0.493 in [9] and -0.103 in [10]. In addition, in assay [4], the z-score is -1.79 (inactive).
In the case of `COC(=O)CC=C[C@@H](C)[C@@H](C=NO[C@@H](C)c1cn([C@H](CO)Cc2ccccc2)nn1)OC`, the composite z-score is 0.361 in assay [1]; -0.435 in assay [2]; -0.572 in [3]; 0.229 in assay [5]; 0.165 in assay [6]; 0.523 in assay [7]. Besides, the composite z-score in assay [8] was 0.31; in [9] it was 0.498; in [10] it was -0.163. The z-score in assay [4] is -0.772 (inactive).
